Screening results deposited in PubChem by Center for Chemical Genomics, University of Michigan.
HIV TAR-Tat = TAR RNA-Tat peptide displacers, HIV-1, primary screen, biochemical, FRET, FAM/TAMRA-labeled Tat; AID 1259389, 2018; z-score (concentration not given with the values); 0.6% of 100,000 active; HIV-1 TAR RNA, Tat peptide displacement FRET; active compounds read high; active means z-score of 3 or more in at least 2 runs
CDC25B-CDK2 inh = primary biochemical HTRF screen for blockers of M-phase inducer phosphatase 2 binding to CDK2/cyclin A. HTRF CDC25B-CDK2/CyclinA binding, anti-His/anti-Flag; active compounds read high. z-score (test concentration not listed). 0.72% of 94,000 active; in the data active means z-score above about 3.2
An asterisk follows results filed as active; . = no result given. The list is not random: actives were taken first. Their share in the collection is about 0.9%.

SMILES | HIV TAR-Tat | CDC25B-CDK2 inh
CC1CC(C)CN(C(=O)CCS(=O)(=O)c2ccc3c(c2)n(C)c(=O)c(=O)n3C)C1 (centres undefined) | 2.6 | -2.4
COc1cc(OC)c(NC(=O)Nc2sc3nc4n(c(=O)c3c2C)CCC(C)CC4)cc1Cl (centres undefined) | 0.31 | 11*
Cc1nc2ccccn2c(=O)c1Cc1nnc(SCC(=O)Nc2ccc(Cl)cc2)n1C | -0.6 | -0.52
CC(C)Cn1cc(NC(=O)NCCN2CCOCC2)c2ccccc2c1=O | 1.2 | .
CCC(CC)C(=O)Nc1ccccc1SCc1cc(=O)n2c(C)csc2n1 | 0.22 | .
COc1ccc(N2CSC3=C(C#N)C(c4ccc(O)c(OC)c4)CC(=O)N3C2)cc1 (centres undefined) | -1.6 | 4*
O=C(Nc1ccccc1SCc1cc(=O)n2c(-c3ccccc3)csc2n1)c1ccco1 | 8.4* | .
C=CCSc1nnc(NC(=O)c2cc(=O)c3cc(Cl)ccc3o2)s1 | 2.2 | 0.15
O=S(=O)(O)c1cc[n+]([O-])cc1 | . | 4.4*
NC1(C(=O)O)CCCCC1 | . | -1.7
CSc1nc2c(c(=O)[nH]1)C(c1cccc(O)c1)CC(=O)N2 (centres undefined) | 2.8 | -2.4
CCN(CC)CCNc1cc(N2CCOCC2)c2noc3c2c1C(=O)c1ccccc1-3 | 6.5* | -4.9
CCn1c[n+](CC(O)COc2ccccc2)c2cc(C)c(C)cc21 (centres undefined) | 0.83 | 16*
CCOc1cc(C2CC(=O)Nc3nc(SCc4ccccc4C)[nH]c(=O)c32)ccc1O (centres undefined) | 1.8 | -0.18
COc1ccc(NC2CCCCC2NS(=O)(=O)c2ccccc2)cc1 (centres undefined) | 3.1 | -2.5
O=C1c2cccc3c(N4CCOCC4)ccc(c23)C(=O)N1c1cc(Cl)ccc1O | -4.8 | 9.7*
Brc1ccc(-c2nnc(SCc3ccccc3)o2)cc1 | 2.3 | -2.7
NC(N)=NS(=O)(=O)c1ccc(N/C=C\C(=O)c2ccc(F)cc2)cc1 | . | -1.6
CC1CCN(c2cc(NC(C)C)c3c4c(onc24)-c2ccccc2C3=O)CC1 | 2.3 | -0.91
CCOC(=O)c1cnn(-c2ccccc2)c1NC(=O)CSc1nc2ccccc2s1 | . | 19*
CC(=O)Oc1cc(-c2coc3cc(OC(C)=O)c(OC(C)=O)c(OC(C)=O)c3c2=O)cc(OC(C)=O)c1OC(C)=O | 25* | .
CC(C)Nc1cc(N2CCCC2)c2noc3c2c1C(=O)c1ccccc1-3 | -5 | -1.7
CC(=O)N1c2ccc(S(=O)(=O)N3c4ccccc4CC3C)cc2CC1C (centres undefined) | 0.07 | .
Cc1[nH]c2ccccc2c1SCC(=O)NNC(=O)Nc1cccc(Cl)c1 | . | 14*
Cc1ccc(C)n1-c1nnc(N2CCC(C(=O)NC3CCCC3)CC2)s1 | 2.2 | -0.28
SMILES | HIV TAR-Tat | CDC25B-CDK2 inh
O=C(C1CCCN(S(=O)(=O)N2CCOCC2)C1)N1CCN(c2ccc(F)cc2)CC1 (centres undefined) | -0.23 | .
CC(=O)NCCNC(=O)CCc1nc2sc3c(c2c(=O)[nH]1)CCCCC3 | 6* | .
O=C(CCCc1nc(-c2ccco2)no1)Nc1ccncc1 | 4.2* | -2.1
COC(=S)Nc1cccc(C(F)(F)F)c1 | . | -1.8
O=c1[nH]c2ccc(NCc3ccc(-c4ccc(F)cc4)o3)cc2[nH]1 | -1.9 | 5.3*
COC(=O)c1sc2ccc(N)cc2c1OC | -2.8 | 5.4*
O=c1ccc(-c2ccc(S(=O)(=O)Nc3ccc(Cl)cc3F)o2)n[nH]1 | 2.1 | .
CCCSc1ccc(Cl)nn1 | -0.61 | 0.52
CCOc1ccc(Oc2nc(C)nc3sc(C)c(C)c23)cc1 | 7.5* | .
COC(=O)c1cc(NC(=O)c2ccc3ccccc3c2)cc(C(=O)OC)c1 | . | -2
Cc1cc(=O)nc2c3ccccc3n(C(C)C(=O)NC3CCCC(C)C3C)n12 (centres undefined) | -2 | -1.1
Cn1c(=O)c2c(-c3ccccc3F)c(Nc3ccccc3)oc2n(C)c1=O | 0.57 | .
CSc1cccc(NC(=O)CSc2nc3c(c(=O)[nH]2)CCCC3)c1 | 2.4 | 0.56
CCOC(=O)C1CCN(c2nnc(-n3c(C)ccc3C)s2)CC1 | -0.52 | 4
COc1cc2c(cc1OC)C1=C(C#N)CN(CCc3ccccc3)CN1CC2 | 0.19 | 2.1
COc1ccc(-c2cc3nc(C)cc(NCc4cccnc4)n3n2)cc1OC | 5.1* | -2.1
C#CC(CC)(CC)NC(=O)c1sc2ccccc2c1Cl | . | 0.17
Oc1cc(O)c2c(c1)O[C@H](c1ccc(O)c(O)c1)[C@H](O)C2 | 24* | .
Cc1cccc(N2CSC3=C(C#N)C(c4ccccc4Cl)CC(=O)N3C2)c1 (centres undefined) | 0.81 | 0.48
O=C(Nc1ccc2snnc2c1)NC1CCCCC1 | -0.4 | -2
Cc1cccc(-c2c3c(=O)n(C)c(=O)n(C)c3c3n2CCOC3c2coc3ccccc3c2=O)c1 (centres undefined) | 0.11 | 0.58
CC(CCc1ccccc1)N1C(=S)NC2C=C(Cl)C=CC21 (centres undefined) | . | 3.6*
CCN(CC)CCNc1cc(N2CCCC2)c2noc3c2c1C(=O)c1ccccc1-3 | -1 | -0.38
COc1ccc(Cl)c(Cn2cnc3c2c(=O)n(C)c(=O)n3C)c1 | . | -0.26
Cc1ccccc1CSc1nc2c(c(=O)[nH]1)C(c1ccc(O)c(O)c1)CC(=O)N2 (centres undefined) | 25* | 2.9
SMILES | HIV TAR-Tat | CDC25B-CDK2 inh
CC(=O)N1N=C(c2cccc3ccccc23)OC1c1cc(C)nc2ccccc12 (centres undefined) | 0.06 | .
COc1cc(NC(=O)c2nn(C)c3c2CCc2sccc2-3)cc(OC)c1 | -0.05 | .
CSc1nnc2c(n1)OC(/C=C/c1cccs1)Nc1ccccc1-2 (centres undefined) | 0.36 | -1.8
CSc1cccc(NC(=O)CCS(=O)(=O)c2ccc3nc(C)sc3c2)c1 | 2.4 | .
O=c1[nH]c2ccc(S(=O)(=O)N3CCN(c4cccc(Cl)c4)CC3)cc2[nH]c1=O | 20* | 16
O=C1CCC(=O)N1CCCn1c2ccccc2c2nc3ccccc3nc21 | 1 | 14*
Clc1ccc(-n2ncc3c(N4CCc5ccccc54)ncnc32)cc1 | . | -3
Oc1ccc(CN2CCN(c3ccccc3)CC2)c2cccnc12 | 2.1 | .
CC1=C(C#N)C(=O)NC(=O)/C1=C\c1ccc(-c2ccccc2)o1 | . | -5.6
O=C(O)c1cc2ccccc2nc1-c1ccco1 | 35* | 0.87
COc1ccccc1C1Oc2ccccc2C2CC(c3cccnc3)=NN21 (centres undefined) | 3.5* | -0.43
Cc1ccc(-c2c(N3CCN(c4cc(C)ccc4C)CC3)c(=O)c2=O)cc1 | 1.5 | .
Cc1c(C(=O)O)sc2ncnc(NCCC3=CCCCC3)c12 | 6.6* | .
O=C1NC(c2ccc(F)cc2)c2c1n[nH]c2-c1ccco1 (centres undefined) | -5.1 | 1.6
